Measurements published in PubChem BioAssay (NCI).
About 79,000 compounds went through this panel and 15% of them were active in at least one assay; those are over-represented in the sample as a whole. A number with no mark means an inactive call. The source made the active and inactive calls. No stated cut-off is given here; in the data, active means growth inhibition above about 70%; inactive means the rest. Where a SMILES comes first, the peptide text is derived from it. The star is where a group is joined. Trt = c1ccc(C(c2ccccc2)(c2ccccc2)*)cc1; Cbz = O=C(OCc1ccccc1)*

Experiment: NCI Yeast Anticancer Drug Screen. Data for the sgs1 mgt1 strain (AID 161);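 further: 0% = growth of cultures given vehicle only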
Details: S. cerevisiae sgs1 mgt1 strain, at 50.0 µM, hits give high values
Method in brief: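 Yeast cells carrying a defined DNA-repair defect were exposed to test compounds. Growth inhibition was measured relative to vehicle-treated controls.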
For `CC(=O)O[C@H]1CC[C@]2(C)C3=CC[C@]4(C)[C@@H](C(C)=O)CC[C@H]4[C@@]34C=C[C@]2(C1)C1C(=O)OC(=O)C14` (stereo not given in full), the growth inhibition was 29.4%. For `Cc1cc(O)c2c(c1)C(=O)c1c(c(O)cc(O)c1-c1c(O)cc(O)c3c1C(=O)c1cc(C)cc(O)c1C3=O)C2=O`, the growth inhibition was 69.8%. Molecule `NC(=O)/C(=N\NC(=O)c1cc2ccccc2cc1O)C1C(=O)N(c2ccccc2)N=C1N` (stereo not given) has a growth inhibition of 20.7%. For `CCNC(=S)NNC(=S)NNc1ccccc1`, the growth inhibition was 66.8%. Molecule `OCC(O)C(O)C(O)C(O)C(O)C(/C=N/Nc1ccccc1)=N/Nc1ccccc1` (stereo not given) has a growth inhibition of 35.2%. `O=C(CN(Cc1ccccc1)Cc1ccccc1)c1ccccc1` gave a growth inhibition of 16.9%. `COC(=O)C1CCC(c2ccccc2)CC1C(=O)OC` (stereo not given) gave a growth inhibition of 33%. For `COc1ccc2c(c1)C(=O)C(Br)CC2` (stereo not given), the growth inhibition was 71.2% (active). In the case of `O=C1c2ccccc2C(=O)c2sc(Nc3ccc(Cl)cc3)nc21`, the growth inhibition is reported as 93.8% (active). For `O=Nc1c(-c2cccc([N+](=O)[O-])c2)nc2cnccn12`, the growth inhibition was 95.7% (active). In the case of `CC/C(=N\NS(=O)(=O)c1ccc(C)cc1)c1cccc(OC)c1`, the growth inhibition is reported as 88.8% (active). `NNC(=S)NN/C=C(\C=Nc1ccccc1)[N+](=O)[O-]` gave a growth inhibition of 65.5%. Molecule `CC(C)(C)c1ccc(CN2CCN(C(c3ccccc3)c3ccc(Cl)cc3)CC2)cc1` (stereo not given) has a growth inhibition of -10.8%. With `O=C1OCc2cccc3cccc1c23` the growth inhibition was 70.3% (active). Work on `CC(C)CC(NC(=O)COc1c(Cl)cc(Cl)c(Cl)c1Cl)C(=O)O` (stereo not given) yielded a growth inhibition of -32.6%. Molecule `CC1CCN(CCC(=O)c2cccc(O)c2)CC1` has a growth inhibition of 29.8%. `CCC(c1ccc(O)c(C2CCCCC2)c1)C(CC)c1ccc(OC(=O)c2ccccc2)c(C2CCCCC2)c1` (stereo not given) showed a growth inhibition of -17.1%. With `CC(=O)c1csc2c1C(=O)c1scc(C(C)=O)c1C2=O` the growth inhibition was 90.3% (active). For `O=C1C2=Cc3ccccc3CCN2c2ccccc21`, the growth inhibition was 89.8% (active). `Cc1cc(I)cc(I)c1O` gave a growth inhibition of 55.3%. With `NCCCSc1ccc(Br)cc1` the growth inhibition was 20.1%. In the case of `O=C1OC2(Cc3ccccc31)c1ccccc1-c1ccccc12`, the growth inhibition is reported as 41%. For `Cc1occc1C(=S)Nc1ccc(Cl)c(C(=O)OCC2CC2)c1`, the growth inhibition was 81.4% (active). `c1cc(C2=NCCN2)ccc1Nc1ccc(-c2cc3ccc(C4=NCCN4)cc3[nH]2)cc1` showed a growth inhibition of 51.3%. Work on `Cc1ccc(C)c(NC(=O)CC2SC(=Nc3ccccc3Cl)NC2=O)c1` (stereo not given) yielded a growth inhibition of 65.3%. In the case of `Cc1ccccc1[P+](C)(c1ccccc1C)c1ccccc1C`, the growth inhibition is reported as 82.2% (active). In the case of `Oc1ccc(CNCc2ccccc2)c2cccnc12`, the growth inhibition is reported as 96.2% (active). For `COC(=O)c1ccc(OC)cc1`, the growth inhibition was 49.8%. For `OCC(CO)C1c2cccc3ccc4cccc1c4c23`, the growth inhibition was 85.7% (active). For `CCC(CCCN(CC)CCc1ccccc1)OC(=O)c1cc(OC)c(OC)c(OC)c1` (stereo not given), the growth inhibition was 37.8%. For `O=[N+]([O-])c1ccc(-[n+]2ccc3ccccc3c2)c([N+](=O)[O-])c1`, the growth inhibition was 82.4% (active). `CN(C)CCC1(C2=CCCC2)CC/C(=C\c2ccccc2Cl)C1=O` (stereo not given) showed a growth inhibition of 42.4%. For `CCOC(=O)CCC(NC(=O)c1ccc(NC(OC)c2nc3cc(C(F)(F)F)ccc3nc2-c2ccccc2)cc1)C(=O)OCC` (stereo not given), the growth inhibition was 93.8% (active). In the case of `CCCCCCN(CCCCCC)CC(O)c1cc(-c2ccccc2)nc2c(O)cccc12` (stereo not given), the growth inhibition is reported as 93.8% (active). For `O=C1C=CC(=O)N1C1c2ccccc2-c2ccccc21`, the growth inhibition was 99.5% (active). Work on `CC(=O)c1ccc(OCc2ccccc2)cc1` yielded a growth inhibition of -17.9%. For `O=C(Oc1cccc2cccnc12)c1ccccc1`, the growth inhibition was 93.6% (active). For `C=C(Cl)C(=NC(C)(C)C)Nc1ccccc1C`, the growth inhibition was 81.4% (active). With `COC(=O)C(CSC(c1ccccc1)(c1ccccc1)c1ccccc1)NC(=O)C(CC(N)=O)NC(=O)OCc1ccccc1` (stereo not drawn) (Cbz-Asn-Cys(Trt)-OMe; configuration not given here) the growth inhibition was 72.5% (active). `ClCc1nnc2n1-c1ccc(Cl)cc1SC2` showed a growth inhibition of 35.3%.

Experiment: NCI Yeast Anticancer Drug Screen. Data for the cln2 rad14 strain (AID 165);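 further: 0% = growth equal to vehicle treated cultures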
Details: S. cerevisiae cln2 rad14 strain, at 5.0 µM (retest, dose inferred, filed as 0.5), hits give high values
Method in brief: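 Yeast strain cln2 rad14, bearing defects in cell cycle control and DNA repair, serves as the test system; values reflect growth inhibition compared with vehicle.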
In the case of `CC(=O)O[C@H]1CC[C@]2(C)C3=CC[C@]4(C)[C@@H](C(C)=O)CC[C@H]4[C@@]34C=C[C@]2(C1)C1C(=O)OC(=O)C14` (stereo not given in full), the growth inhibition is reported as 4%. Work on `Cc1cc(O)c2c(c1)C(=O)c1c(c(O)cc(O)c1-c1c(O)cc(O)c3c1C(=O)c1cc(C)cc(O)c1C3=O)C2=O` yielded a growth inhibition of 27%. Work on `NC(=O)/C(=N\NC(=O)c1cc2ccccc2cc1O)C1C(=O)N(c2ccccc2)N=C1N` (stereo not given) yielded a growth inhibition of 16%. With `CCNC(=S)NNC(=S)NNc1ccccc1` the growth inhibition was 45%. For `OCC(O)C(O)C(O)C(O)C(O)C(/C=N/Nc1ccccc1)=N/Nc1ccccc1` (stereo not given), the growth inhibition was 0%. `O=C(CN(Cc1ccccc1)Cc1ccccc1)c1ccccc1` gave a growth inhibition of 3%. `COC(=O)C1CCC(c2ccccc2)CC1C(=O)OC` (stereo not given) showed a growth inhibition of 5%. For `COc1ccc2c(c1)C(=O)C(Br)CC2` (stereo not given), the growth inhibition was 26%. `O=C1c2ccccc2C(=O)c2sc(Nc3ccc(Cl)cc3)nc21` gave a growth inhibition of 58%. In the case of `O=Nc1c(-c2cccc([N+](=O)[O-])c2)nc2cnccn12`, the growth inhibition is reported as 23%. For `CC/C(=N\NS(=O)(=O)c1ccc(C)cc1)c1cccc(OC)c1`, the growth inhibition was 37%. For `NNC(=S)NN/C=C(\C=Nc1ccccc1)[N+](=O)[O-]`, the growth inhibition was -17%. With `CC(C)(C)c1ccc(CN2CCN(C(c3ccccc3)c3ccc(Cl)cc3)CC2)cc1` (stereo not given) the growth inhibition was -4%. For `O=C1OCc2cccc3cccc1c23`, the growth inhibition was 8%. Work on `CC(C)CC(NC(=O)COc1c(Cl)cc(Cl)c(Cl)c1Cl)C(=O)O` (stereo not given) yielded a growth inhibition of 4%. Molecule `CC1CCN(CCC(=O)c2cccc(O)c2)CC1` has a growth inhibition of -2%. `CCC(c1ccc(O)c(C2CCCCC2)c1)C(CC)c1ccc(OC(=O)c2ccccc2)c(C2CCCCC2)c1` (stereo not given) gave a growth inhibition of -4%. `CC(=O)c1csc2c1C(=O)c1scc(C(C)=O)c1C2=O` gave a growth inhibition of 14%. With `O=C1C2=Cc3ccccc3CCN2c2ccccc21` the growth inhibition was -8%. `Cc1cc(I)cc(I)c1O` gave a growth inhibition of 4%. `NCCCSc1ccc(Br)cc1` gave a growth inhibition of 0%. `O=C1OC2(Cc3ccccc31)c1ccccc1-c1ccccc12` showed a growth inhibition of -5%. With `Cc1occc1C(=S)Nc1ccc(Cl)c(C(=O)OCC2CC2)c1` the growth inhibition was 2%. In the case of `c1cc(C2=NCCN2)ccc1Nc1ccc(-c2cc3ccc(C4=NCCN4)cc3[nH]2)cc1`, the growth inhibition is reported as 99% (active). Molecule `Cc1ccc(C)c(NC(=O)CC2SC(=Nc3ccccc3Cl)NC2=O)c1` (stereo not given) has a growth inhibition of 23%. Molecule `Cc1ccccc1[P+](C)(c1ccccc1C)c1ccccc1C` has a growth inhibition of 2%. Work on `Oc1ccc(CNCc2ccccc2)c2cccnc12` yielded a growth inhibition of -26%. Work on `COC(=O)c1ccc(OC)cc1` yielded a growth inhibition of -1%. For `OCC(CO)C1c2cccc3ccc4cccc1c4c23`, the growth inhibition was -6%. Work on `CCC(CCCN(CC)CCc1ccccc1)OC(=O)c1cc(OC)c(OC)c(OC)c1` (stereo not given) yielded a growth inhibition of 2%. `O=[N+]([O-])c1ccc(-[n+]2ccc3ccccc3c2)c([N+](=O)[O-])c1` showed a growth inhibition of 10%. With `CN(C)CCC1(C2=CCCC2)CC/C(=C\c2ccccc2Cl)C1=O` (stereo not given) the growth inhibition was -10%. With `CCOC(=O)CCC(NC(=O)c1ccc(NC(OC)c2nc3cc(C(F)(F)F)ccc3nc2-c2ccccc2)cc1)C(=O)OCC` (stereo not given) the growth inhibition was 80% (active). In the case of `CCCCCCN(CCCCCC)CC(O)c1cc(-c2ccccc2)nc2c(O)cccc12` (stereo not given), the growth inhibition is reported as 4%. In the case of `O=C1C=CC(=O)N1C1c2ccccc2-c2ccccc21`, the growth inhibition is reported as 77% (active). Work on `CC(=O)c1ccc(OCc2ccccc2)cc1` yielded a growth inhibition of -3%. For `O=C(Oc1cccc2cccnc12)c1ccccc1`, the growth inhibition was 2%. For `C=C(Cl)C(=NC(C)(C)C)Nc1ccccc1C`, the growth inhibition was 29%. Molecule `COC(=O)C(CSC(c1ccccc1)(c1ccccc1)c1ccccc1)NC(=O)C(CC(N)=O)NC(=O)OCc1ccccc1` (stereo not drawn) (Cbz-Asn-Cys(Trt)-OMe; configuration not given here) has a growth inhibition of 27%. Molecule `ClCc1nnc2n1-c1ccc(Cl)cc1SC2` has a growth inhibition of 13%.
